What all share (test): DAPPL (digital affinity profiling via proximity ligation, sequencing); 10 mM Tris-HCl pH 7.5, 50 mM NaCl, 1 mM DTT, 4% glycerol, room temperature, 30 min; GST-TFs on glutathione beads, 16-mer random dsDNA library, 0.1% formaldehyde crosslink after washing; high values mean tight binding
In one test the target is T1, FEV (Homo sapiens, UniProt Q99581 1-238).
T1 sequence: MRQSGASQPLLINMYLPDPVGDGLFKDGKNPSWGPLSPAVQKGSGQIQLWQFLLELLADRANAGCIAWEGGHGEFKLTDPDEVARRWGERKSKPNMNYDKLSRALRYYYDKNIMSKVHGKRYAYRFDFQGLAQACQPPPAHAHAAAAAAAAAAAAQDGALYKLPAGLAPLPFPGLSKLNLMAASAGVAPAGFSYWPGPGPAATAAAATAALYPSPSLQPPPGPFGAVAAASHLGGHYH
The conditions noted are these: protein: recombinant; tags: N-terminal GST; dsDNA, one strand shown. The essentials: (§1)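 After expression in yeast as GST fusions, human transcription factors were bound to glutathione beads, DNA-barcoded and mixed with a tag-only sample. The pools were incubated with 200 nmole of a 16-mer random double-stranded DNA library in Tris/NaCl/DTT/glycerol buffer (30 min, room temperature), washed and crosslinked with 0.1% formaldehyde. Proximity ligation with BsaI/T4 ligase ran for 1 h at 37 °C, before PCR amplification and sequencing on an Illumina NextSeq500. Binding signal is a hexamer's read frequency for a factor divided by its frequency for the tag-only sample.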

In a further test the target is ETV5 (Homo sapiens, UniProt P41161 1-510). The conditions noted are these: protein: recombinant; tags: N-terminal GST; dsDNA, one strand shown. In a few lines: as §1
ETV5, sequence (P41161 whole entry): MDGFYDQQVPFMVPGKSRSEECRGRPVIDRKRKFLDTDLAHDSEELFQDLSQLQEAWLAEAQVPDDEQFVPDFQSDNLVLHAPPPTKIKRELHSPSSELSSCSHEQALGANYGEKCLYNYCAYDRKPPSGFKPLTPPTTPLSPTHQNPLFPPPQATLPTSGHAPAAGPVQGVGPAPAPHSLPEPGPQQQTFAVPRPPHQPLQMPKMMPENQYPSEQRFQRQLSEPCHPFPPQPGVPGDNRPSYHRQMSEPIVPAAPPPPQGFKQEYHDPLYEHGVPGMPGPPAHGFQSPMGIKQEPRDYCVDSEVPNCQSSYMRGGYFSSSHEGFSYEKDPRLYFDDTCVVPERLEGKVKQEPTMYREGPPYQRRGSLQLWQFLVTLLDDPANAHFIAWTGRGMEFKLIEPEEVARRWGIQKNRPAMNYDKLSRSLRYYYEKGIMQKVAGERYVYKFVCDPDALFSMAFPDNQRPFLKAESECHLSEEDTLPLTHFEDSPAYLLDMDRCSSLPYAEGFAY
A further test has as its target HSF1 (Homo sapiens, UniProt Q00613 1-529). The conditions noted are these: protein: recombinant; tags: N-terminal GST; chain copies: 3; dsDNA, one strand shown. The essentials: as §1
The next test concerns the target T2, SPIC (Homo sapiens, UniProt Q8N5J4 1-248).
T2 sequence: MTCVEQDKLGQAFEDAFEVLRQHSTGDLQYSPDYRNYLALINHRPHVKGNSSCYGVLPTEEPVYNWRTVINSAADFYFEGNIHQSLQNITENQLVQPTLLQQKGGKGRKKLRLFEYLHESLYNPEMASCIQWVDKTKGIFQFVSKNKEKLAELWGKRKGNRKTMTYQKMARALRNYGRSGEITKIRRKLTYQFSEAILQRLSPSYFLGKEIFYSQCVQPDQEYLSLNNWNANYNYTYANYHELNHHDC
The conditions noted are these: protein: recombinant; tags: N-terminal GST; dsDNA, one strand shown. The essentials: as §1

For the next test, the target named is ELF4 (Homo sapiens, UniProt Q99607 1-663). The conditions noted are these: protein: recombinant; tags: N-terminal GST; dsDNA, one strand shown. In a few lines: as §1
ELF4, sequence (Q99607 whole entry): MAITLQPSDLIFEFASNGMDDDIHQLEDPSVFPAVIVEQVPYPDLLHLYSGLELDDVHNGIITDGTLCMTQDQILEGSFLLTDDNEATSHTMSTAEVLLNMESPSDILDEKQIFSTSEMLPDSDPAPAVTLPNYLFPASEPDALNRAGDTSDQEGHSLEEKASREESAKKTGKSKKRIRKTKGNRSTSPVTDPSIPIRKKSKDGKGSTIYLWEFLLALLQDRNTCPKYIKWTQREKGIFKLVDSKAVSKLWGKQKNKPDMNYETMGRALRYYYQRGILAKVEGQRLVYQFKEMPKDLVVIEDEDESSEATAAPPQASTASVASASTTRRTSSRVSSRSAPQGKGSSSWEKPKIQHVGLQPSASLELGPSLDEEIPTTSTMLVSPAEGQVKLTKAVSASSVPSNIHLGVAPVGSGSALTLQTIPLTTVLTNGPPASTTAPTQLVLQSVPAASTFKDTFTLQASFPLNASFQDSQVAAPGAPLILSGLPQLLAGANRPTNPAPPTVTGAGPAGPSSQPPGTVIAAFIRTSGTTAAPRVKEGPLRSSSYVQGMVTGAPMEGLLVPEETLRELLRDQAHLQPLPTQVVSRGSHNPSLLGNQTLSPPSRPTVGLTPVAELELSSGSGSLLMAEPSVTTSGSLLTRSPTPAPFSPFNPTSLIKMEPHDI
Another test deals with T3, ELK4 (Homo sapiens, UniProt P28324-2 1-405).
T3 sequence: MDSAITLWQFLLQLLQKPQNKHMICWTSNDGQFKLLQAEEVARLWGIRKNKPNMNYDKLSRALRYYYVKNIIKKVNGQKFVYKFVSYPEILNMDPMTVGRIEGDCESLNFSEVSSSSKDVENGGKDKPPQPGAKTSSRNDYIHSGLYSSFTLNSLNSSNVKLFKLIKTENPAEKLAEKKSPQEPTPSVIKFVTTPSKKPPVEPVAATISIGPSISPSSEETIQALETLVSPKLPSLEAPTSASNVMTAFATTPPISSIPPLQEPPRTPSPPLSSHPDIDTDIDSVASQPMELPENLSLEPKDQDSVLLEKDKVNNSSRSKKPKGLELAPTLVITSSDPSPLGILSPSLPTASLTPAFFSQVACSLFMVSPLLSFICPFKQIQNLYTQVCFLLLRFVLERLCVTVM
The conditions noted are these: protein: recombinant; tags: N-terminal GST; dsDNA, one strand shown. In a few lines: as §1

A further test addresses T4, ETV2 (Homo sapiens, UniProt O00321 1-342).
T4 sequence: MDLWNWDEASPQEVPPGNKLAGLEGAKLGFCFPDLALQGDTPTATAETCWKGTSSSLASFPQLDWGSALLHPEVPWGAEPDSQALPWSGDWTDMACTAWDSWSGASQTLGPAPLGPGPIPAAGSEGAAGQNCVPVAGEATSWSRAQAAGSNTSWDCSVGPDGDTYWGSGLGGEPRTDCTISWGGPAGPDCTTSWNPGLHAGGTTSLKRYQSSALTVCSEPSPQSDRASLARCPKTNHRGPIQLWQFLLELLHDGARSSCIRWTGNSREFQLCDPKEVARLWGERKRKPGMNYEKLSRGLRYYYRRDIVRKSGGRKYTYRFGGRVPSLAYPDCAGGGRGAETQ
The conditions noted are these: protein: recombinant; tags: N-terminal GST; dsDNA, one strand shown. The essentials:
as §1

For the next test, the target named is T5, ELF3 (Homo sapiens, UniProt P78545 1-371).
T5 sequence: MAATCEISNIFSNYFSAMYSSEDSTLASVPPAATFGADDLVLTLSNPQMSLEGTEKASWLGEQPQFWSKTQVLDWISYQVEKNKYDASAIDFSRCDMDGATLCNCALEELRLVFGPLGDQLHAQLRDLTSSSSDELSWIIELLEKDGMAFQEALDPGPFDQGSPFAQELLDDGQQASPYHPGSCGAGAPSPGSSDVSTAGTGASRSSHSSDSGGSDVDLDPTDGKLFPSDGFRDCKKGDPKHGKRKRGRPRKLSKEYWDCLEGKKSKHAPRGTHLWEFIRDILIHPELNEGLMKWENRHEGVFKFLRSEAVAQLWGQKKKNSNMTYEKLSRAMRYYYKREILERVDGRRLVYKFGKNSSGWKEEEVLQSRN
The conditions noted are these: protein: recombinant; tags: N-terminal GST; dsDNA, one strand shown. The essentials: as §1

The next test addresses CRX (Homo sapiens, UniProt O43186 1-299). The conditions noted are these: protein: recombinant; tags: N-terminal GST; dsDNA, one strand shown. The essentials: as §1
In the next test the target is ETV1 (Homo sapiens, UniProt P50549 1-477). The conditions noted are these: protein: recombinant; tags: N-terminal GST; dsDNA, one strand shown. In a few lines:
as §1

The next test has as its target T6, ERF (Homo sapiens, UniProt P50548 1-548).
T6 sequence: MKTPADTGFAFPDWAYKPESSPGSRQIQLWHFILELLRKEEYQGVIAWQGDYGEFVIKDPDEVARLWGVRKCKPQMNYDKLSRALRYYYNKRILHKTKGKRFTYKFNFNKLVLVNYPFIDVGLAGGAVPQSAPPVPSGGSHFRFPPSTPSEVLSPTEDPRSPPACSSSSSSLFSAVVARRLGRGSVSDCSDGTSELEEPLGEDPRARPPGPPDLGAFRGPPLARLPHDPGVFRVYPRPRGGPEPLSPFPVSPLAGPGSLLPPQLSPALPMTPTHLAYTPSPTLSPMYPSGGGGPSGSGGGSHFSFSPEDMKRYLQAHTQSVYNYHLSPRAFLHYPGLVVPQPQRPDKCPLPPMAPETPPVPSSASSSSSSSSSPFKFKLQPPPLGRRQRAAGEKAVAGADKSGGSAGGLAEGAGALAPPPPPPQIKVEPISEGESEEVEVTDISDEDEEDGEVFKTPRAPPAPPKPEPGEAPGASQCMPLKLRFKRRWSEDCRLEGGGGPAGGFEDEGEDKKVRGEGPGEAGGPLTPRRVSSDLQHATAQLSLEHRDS
The conditions noted are these: protein: recombinant; tags: N-terminal GST; dsDNA, one strand shown. In a few lines: as §1

A further test deals with T7, ETV3L (Homo sapiens, UniProt Q6ZN32 1-361).
T7 sequence: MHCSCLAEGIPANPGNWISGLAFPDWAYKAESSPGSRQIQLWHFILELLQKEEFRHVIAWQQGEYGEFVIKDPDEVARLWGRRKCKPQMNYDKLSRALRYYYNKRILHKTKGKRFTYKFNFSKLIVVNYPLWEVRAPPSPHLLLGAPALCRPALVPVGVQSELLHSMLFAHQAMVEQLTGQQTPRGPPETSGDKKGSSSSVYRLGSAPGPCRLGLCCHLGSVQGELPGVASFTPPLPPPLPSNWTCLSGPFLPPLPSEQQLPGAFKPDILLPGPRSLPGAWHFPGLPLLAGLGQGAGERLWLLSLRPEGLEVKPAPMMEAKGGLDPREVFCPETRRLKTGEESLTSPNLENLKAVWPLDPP
The conditions noted are these: protein: recombinant; tags: N-terminal GST; dsDNA, one strand shown. The essentials: as §1

Another test addresses T8, ETS2 (Homo sapiens, UniProt P15036 1-469).
T8 sequence: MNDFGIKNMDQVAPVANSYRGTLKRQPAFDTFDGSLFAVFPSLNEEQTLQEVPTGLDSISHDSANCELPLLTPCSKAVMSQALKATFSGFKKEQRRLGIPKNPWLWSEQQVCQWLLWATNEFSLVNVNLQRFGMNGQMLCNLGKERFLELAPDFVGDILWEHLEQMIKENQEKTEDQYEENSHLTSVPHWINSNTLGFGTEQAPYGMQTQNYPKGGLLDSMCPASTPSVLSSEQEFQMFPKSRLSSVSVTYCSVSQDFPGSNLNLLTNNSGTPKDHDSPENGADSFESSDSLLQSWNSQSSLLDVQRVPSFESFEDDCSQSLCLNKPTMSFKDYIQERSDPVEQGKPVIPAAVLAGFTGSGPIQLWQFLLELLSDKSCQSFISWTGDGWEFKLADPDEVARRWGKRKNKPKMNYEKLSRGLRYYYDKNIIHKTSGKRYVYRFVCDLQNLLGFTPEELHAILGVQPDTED
The conditions noted are these: protein: recombinant; tags: N-terminal GST; dsDNA, one strand shown. The essentials:
as §1

The target in the next test is T9, SPDEF (Homo sapiens, UniProt O95238 1-335).
T9 sequence: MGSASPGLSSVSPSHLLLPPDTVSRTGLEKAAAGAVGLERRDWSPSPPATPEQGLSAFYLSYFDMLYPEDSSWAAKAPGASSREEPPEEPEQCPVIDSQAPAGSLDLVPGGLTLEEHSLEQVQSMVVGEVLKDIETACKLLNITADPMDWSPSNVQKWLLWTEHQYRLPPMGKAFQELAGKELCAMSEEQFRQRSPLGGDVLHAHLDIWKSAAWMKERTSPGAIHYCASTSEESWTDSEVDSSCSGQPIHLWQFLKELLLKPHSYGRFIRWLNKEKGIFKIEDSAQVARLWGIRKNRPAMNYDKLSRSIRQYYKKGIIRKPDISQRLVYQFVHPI
The conditions noted are these: protein: recombinant; tags: N-terminal GST; dsDNA, one strand shown. In a few lines: as §1

The target in the next test is T10, ETV7 (Homo sapiens, UniProt Q9Y603 1-341).
T10 sequence: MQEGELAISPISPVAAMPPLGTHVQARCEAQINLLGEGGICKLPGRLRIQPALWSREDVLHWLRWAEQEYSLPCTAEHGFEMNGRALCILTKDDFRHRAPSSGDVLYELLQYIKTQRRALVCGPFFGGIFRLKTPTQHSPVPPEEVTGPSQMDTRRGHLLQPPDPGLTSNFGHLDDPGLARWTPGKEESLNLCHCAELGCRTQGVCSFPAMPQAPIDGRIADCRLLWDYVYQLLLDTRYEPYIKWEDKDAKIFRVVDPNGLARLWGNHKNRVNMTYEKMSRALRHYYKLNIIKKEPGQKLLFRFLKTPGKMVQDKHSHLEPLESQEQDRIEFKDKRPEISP
The conditions noted are these: protein: recombinant; tags: N-terminal GST; dsDNA, one strand shown. The essentials: as §1

A further test has as its target T11, ELF5 (Homo sapiens, UniProt Q9UKW6-2 1-255).
T11 sequence: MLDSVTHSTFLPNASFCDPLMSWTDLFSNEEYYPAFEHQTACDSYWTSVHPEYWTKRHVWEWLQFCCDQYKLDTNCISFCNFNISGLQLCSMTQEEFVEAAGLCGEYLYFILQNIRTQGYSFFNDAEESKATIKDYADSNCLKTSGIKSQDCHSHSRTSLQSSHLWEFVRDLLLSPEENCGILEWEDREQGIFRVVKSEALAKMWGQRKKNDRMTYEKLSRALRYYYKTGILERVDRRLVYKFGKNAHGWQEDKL
The conditions noted are these: protein: recombinant; tags: N-terminal GST; dsDNA, one strand shown. In a few lines:
as §1

In another test the target is T12, ETV3 (Homo sapiens, UniProt P41162-2 1-143).
T12 sequence: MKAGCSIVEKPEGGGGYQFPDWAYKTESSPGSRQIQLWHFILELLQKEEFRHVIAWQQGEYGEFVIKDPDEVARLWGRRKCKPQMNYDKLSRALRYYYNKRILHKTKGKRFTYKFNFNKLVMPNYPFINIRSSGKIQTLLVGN
The conditions noted are these: protein: recombinant; tags: N-terminal GST; dsDNA, one strand shown. In a few lines:
as §1

A further test addresses ETV6 (Homo sapiens, UniProt P41212 1-452). The conditions noted are these: protein: recombinant; tags: N-terminal GST; dsDNA, one strand shown. The essentials:
as §1

CRX, sequence (O43186 whole entry): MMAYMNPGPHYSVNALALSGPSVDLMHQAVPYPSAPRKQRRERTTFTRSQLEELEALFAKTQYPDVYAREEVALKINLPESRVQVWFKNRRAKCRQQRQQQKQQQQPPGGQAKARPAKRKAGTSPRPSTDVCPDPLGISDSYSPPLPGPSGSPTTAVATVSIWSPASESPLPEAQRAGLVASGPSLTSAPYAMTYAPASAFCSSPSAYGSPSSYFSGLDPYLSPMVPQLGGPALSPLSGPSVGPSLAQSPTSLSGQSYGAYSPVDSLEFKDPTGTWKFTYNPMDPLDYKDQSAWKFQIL
ETV6, sequence (P41212 whole entry): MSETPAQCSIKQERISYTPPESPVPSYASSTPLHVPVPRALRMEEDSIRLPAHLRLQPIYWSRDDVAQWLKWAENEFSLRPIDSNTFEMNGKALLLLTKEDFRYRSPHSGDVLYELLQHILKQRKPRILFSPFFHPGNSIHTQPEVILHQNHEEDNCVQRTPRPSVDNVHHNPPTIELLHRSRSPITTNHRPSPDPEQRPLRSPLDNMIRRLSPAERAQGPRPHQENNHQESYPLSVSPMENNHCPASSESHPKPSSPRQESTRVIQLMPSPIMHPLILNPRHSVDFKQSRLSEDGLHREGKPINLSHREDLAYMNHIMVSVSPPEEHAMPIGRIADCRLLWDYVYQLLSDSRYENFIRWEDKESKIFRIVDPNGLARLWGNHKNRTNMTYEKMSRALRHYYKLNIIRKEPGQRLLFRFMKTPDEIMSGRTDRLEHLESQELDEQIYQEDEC
HSF1, sequence (Q00613 whole entry): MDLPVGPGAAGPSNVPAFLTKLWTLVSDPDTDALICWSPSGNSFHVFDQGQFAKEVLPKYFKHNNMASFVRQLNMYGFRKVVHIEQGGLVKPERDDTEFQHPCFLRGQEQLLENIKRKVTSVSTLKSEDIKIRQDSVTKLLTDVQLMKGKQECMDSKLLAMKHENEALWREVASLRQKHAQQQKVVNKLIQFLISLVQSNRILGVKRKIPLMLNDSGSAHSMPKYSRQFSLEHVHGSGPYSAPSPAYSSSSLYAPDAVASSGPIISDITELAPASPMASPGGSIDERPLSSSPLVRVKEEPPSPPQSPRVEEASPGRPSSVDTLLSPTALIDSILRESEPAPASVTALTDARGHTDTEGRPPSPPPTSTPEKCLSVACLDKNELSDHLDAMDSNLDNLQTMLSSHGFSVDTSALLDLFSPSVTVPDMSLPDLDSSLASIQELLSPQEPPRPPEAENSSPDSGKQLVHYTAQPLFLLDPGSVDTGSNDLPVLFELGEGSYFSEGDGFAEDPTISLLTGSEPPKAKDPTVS
ETV1, sequence (P50549 whole entry): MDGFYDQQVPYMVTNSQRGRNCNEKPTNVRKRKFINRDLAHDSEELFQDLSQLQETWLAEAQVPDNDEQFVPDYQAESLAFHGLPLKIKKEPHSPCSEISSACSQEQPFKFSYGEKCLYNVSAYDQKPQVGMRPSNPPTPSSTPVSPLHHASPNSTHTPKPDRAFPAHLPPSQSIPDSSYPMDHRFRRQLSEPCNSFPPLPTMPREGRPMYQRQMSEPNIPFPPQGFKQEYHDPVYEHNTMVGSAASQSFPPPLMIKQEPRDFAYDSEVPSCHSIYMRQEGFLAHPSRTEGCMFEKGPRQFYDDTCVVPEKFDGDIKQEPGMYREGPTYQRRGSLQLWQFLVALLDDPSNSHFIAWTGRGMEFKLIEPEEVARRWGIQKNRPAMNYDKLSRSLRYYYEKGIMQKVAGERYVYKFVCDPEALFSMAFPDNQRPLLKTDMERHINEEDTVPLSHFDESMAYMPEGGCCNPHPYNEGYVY

For CTACGG, the binding signal in the test with FEV is 1.28 fold enrichment (6-mer frequency, TF over GST control); with ETV5 it was 1.21 fold enrichment (6-mer frequency, TF over GST control); in the test with HSF1, 1.03 fold enrichment (6-mer frequency, TF over GST control); with SPIC it was 1.08 fold enrichment (6-mer frequency, TF over GST control); with ELF4 it was 1.22 fold enrichment (6-mer frequency, TF over GST control); in the test with ELK4, 1.37 fold enrichment (6-mer frequency, TF over GST control). The binding signal is 1.29 fold enrichment (6-mer frequency, TF over GST control) with ETV2; 1.38 fold enrichment (6-mer frequency, TF over GST control) with ELF3; 1.08 fold enrichment (6-mer frequency, TF over GST control) with CRX; 1.34 fold enrichment (6-mer frequency, TF over GST control) with ETV1; 1.37 fold enrichment (6-mer frequency, TF over GST control) with ERF; 1.42 fold enrichment (6-mer frequency, TF over GST control) in the test with ETV3L. Besides, the binding signal is 1.16 fold enrichment (6-mer frequency, TF over GST control) with ETS2; 1.17 fold enrichment (6-mer frequency, TF over GST control) in the test with SPDEF; 1.28 fold enrichment (6-mer frequency, TF over GST control) with ETV7; 1.24 fold enrichment (6-mer frequency, TF over GST control) in the test with ELF5; 1.29 fold enrichment (6-mer frequency, TF over GST control) with ETV3; 1.19 fold enrichment (6-mer frequency, TF over GST control) with ETV6.
